Source: PubChem BioAssay (EPA / NIEHS)
The source made the active and inactive calls. The calls were made as follows: active = hit-call score of the fitted dose curve at least 0.9, where 1 is the maximum; inactive = score below 0.9.

What was measured:
Conditions in all cases: mRNA level, 48 h; actives raise or lower the signal
[1] = read-out: ABC Transporter (ABCB11), ABCB11 (gene 8647); test: LTEA_HepaRG_ABCB11: Life Technologies and Expression Analysis (LTEA) Assay for ABC Transporter (ABCB11) using HepaRG (AID 2283463)
How it was run: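 HepaRG, 48 h exposure, 8-pt half-log CRC top 100 uM, 0.5% DMSO vehicle, duplicates. Readout: TaqMan qRT-PCR of ABCB11 mRNA, housekeeping-normalized (ACTB/GAPDH/POLR2A). Bidirectional fit vs DMSO baseline.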

[2] = read-out: ABC Transporter (ABCC2), ABCC2 (gene 1244); test: LTEA_HepaRG_ABCC2: Life Technologies and Expression Analysis (LTEA) Assay for ABC Transporter (ABCC2) using HepaRG (AID 2283464)
How it was run: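 HepaRG, 48 h post-plating; serum-free induction medium; cpd 8-pt, 100 uM top, half-log, 0.5% DMSO, duplicate, 48 h. Readout: ABCC2 mRNA by qRT-PCR, norm. ACTB/GAPDH/POLR2A. Bidirectional fit vs DMSO baseline.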

[3] = read-out: Broad substrate specificity ATP-binding cassette transporter ABCG2 (Homo sapiens) (UniProt Q9UNQ0); test: LTEA_HepaRG_ABCG2: Life Technologies and Expression Analysis (LTEA) Assay for ABC Transporter (ABCG2) using HepaRG (AID 2283465)
How it was run: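 HepaRG, 48 h exposure, 8-pt half-log series from 100 uM, 0.5% DMSO vehicle, duplicates. Readout: ABCG2 transcript by qRT-PCR (Fluidigm array), housekeeping-normalized; bidirectional curve fit relative to DMSO baseline.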

[4] = read-out: ATP-citrate lyase (ACLY), ACLY (gene 47); test: LTEA_HepaRG_ACLY: Life Technologies and Expression Analysis (LTEA) Assay for ATP-citrate lyase (ACLY) using HepaRG (AID 2283466)
How it was run: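 qRT-PCR readout of ACLY transcript after 48 h chemical treatment of HepaRG cells; expression normalized to three housekeeping genes. Eight-point half-log series, highest 100 uM, 0.5% DMSO vehicle. Gain or loss fitted against DMSO baseline.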

[5] = read-out: Peroxisomal acyl-coenzyme A oxidase 1 (ACOX1) gene, ACOX1 (gene 51); test: LTEA_HepaRG_ACOX1: Life Technologies and Expression Analysis (LTEA) Assay for Peroxisomal acyl-coenzyme A oxidase 1 (ACOX1) gene using HepaRG (AID 2283467)
How it was run: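 HepaRG, 48 h chemical exposure, 8-pt half-log series from 100 uM top, 0.5% DMSO vehicle, duplicates. Readout: ACOX1 mRNA by Fluidigm qRT-PCR, housekeeping-normalized; bidirectional fit vs DMSO baseline.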

[6] = read-out: Alkaline Phosphatase, Placental (ALPP) gene, ALPP (gene 250); test: LTEA_HepaRG_ALPP: Life Technologies and Expression Analysis (LTEA) Assay for Alkaline Phosphatase, Placental (ALPP) gene using HepaRG (AID 2283468);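 as to AC50: differentiated human HepaRG liver cells in serum-free induction medium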
How it was run: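 HepaRG, 48 h plating then 48 h dosing, serum-free induction medium, 0.5% DMSO. 8 conc, half-log, max 100 uM, duplicates. Endpoint: ALPP transcript by qRT-PCR, housekeeping-normalized; gain or loss fitted vs DMSO.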

[7] = read-out: Bcl-2 (BAD) gene, BAD (gene 572); test: LTEA_HepaRG_BAD: Life Technologies and Expression Analysis (LTEA) Assay for Bcl-2 (BAD) gene using HepaRG (AID 2283469)
How it was run: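 HepaRG, 48 h exposure, 8-pt half-log curve from 100 uM in 0.5% DMSO, duplicates. Readout: TaqMan qRT-PCR for BAD mRNA, housekeeping-normalised (ACTB/GAPDH/POLR2A); gain or loss fitted against DMSO baseline.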

[8] = read-out: Bcl-2 (BAX) gene, BAX (gene 581); test: LTEA_HepaRG_BAX: Life Technologies and Expression Analysis (LTEA) Assay for Bcl-2 (BAX) gene using HepaRG (AID 2283470)
How it was run: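 Gene expression measured by Fluidigm qRT-PCR with three housekeeping genes for normalisation. HepaRG cells, plated 48 h beforehand, treated 48 h at up to 100 uM (8-point, half-log) in 0.5% DMSO. Bidirectional fitting versus DMSO.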

[9] = read-out: adenosine kinase (ADK) gene, ADK (gene 132); test: LTEA_HepaRG_ADK: Life Technologies and Expression Analysis (LTEA) Assay for adenosine kinase (ADK) gene using HepaRG (AID 2283471)
How it was run: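 Following 48 h exposure of HepaRG cells in 0.5% DMSO (top concentration 100 uM, duplicate wells), ADK mRNA induction or suppression was measured by qRT-PCR, normalised to ACTB/GAPDH/POLR2A, and fitted bidirectionally relative to vehicle.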

[10] = read-out: Alpha-fetoprotein (AFP) gene, AFP (gene 174); test: LTEA_HepaRG_AFP: Life Technologies and Expression Analysis (LTEA) Assay for Alpha-fetoprotein (AFP) gene using HepaRG (AID 2283472)
How it was run: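 AFP transcript measured by TaqMan qRT-PCR with three housekeeping genes for normalization, after 48 h chemical treatment of HepaRG cells (top 100 uM, half-log steps, 0.5% DMSO). Gain or loss fitted against vehicle.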

[11] = read-out: Apoptosis regulator Bcl-2 (Homo sapiens) (UniProt P10415); test: LTEA_HepaRG_BCL2: Life Technologies and Expression Analysis (LTEA) Assay for Bcl-2 gene using HepaRG (AID 2283475)
How it was run: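 qRT-PCR of BCL2 transcript, normalized to three housekeeping genes (ACTB, GAPDH, POLR2A), after 48 h chemical exposure of HepaRG cells; concentrations top 100 uM with half-log dilutions, 0.5% DMSO vehicle, duplicates; changes up or down fitted relative to vehicle.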

[12] = read-out: Bcl-2 (BID) gene, BID (gene 637); test: LTEA_HepaRG_BID: Life Technologies and Expression Analysis (LTEA) Assay for Bcl-2 (BID) gene using HepaRG (AID 2283476)
How it was run: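 Duplicate 48 h treatments of HepaRG cells in serum-free induction medium spanned 100 uM downward in half-log steps, 0.5% DMSO. Transcript change quantified by qRT-PCR against three housekeeping genes, fitted up or down versus DMSO.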

Caspase-3 (Homo sapiens) = Caspase-3 (Homo sapiens) (UniProt P42574); test: LTEA_HepaRG_CASP3: Life Technologies and Expression Analysis (LTEA) Assay for cysteine-aspartic acid protease (CASP3) using HepaRG (AID 2283477)
Sequence of Caspase-3 (Homo sapiens) (P42574 whole entry, looked up): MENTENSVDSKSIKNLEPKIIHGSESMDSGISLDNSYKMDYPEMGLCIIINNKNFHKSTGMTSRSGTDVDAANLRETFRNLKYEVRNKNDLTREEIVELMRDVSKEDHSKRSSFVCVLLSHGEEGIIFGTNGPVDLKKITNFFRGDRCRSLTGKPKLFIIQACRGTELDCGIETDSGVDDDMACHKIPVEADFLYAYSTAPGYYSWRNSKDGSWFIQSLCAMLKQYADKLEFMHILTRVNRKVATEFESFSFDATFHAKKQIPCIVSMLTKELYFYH
How it was run: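 Read-out is CASP3 mRNA level by TaqMan qRT-PCR in human HepaRG cells after 48 h chemical exposure. Eight half-log concentrations topping at 100 uM were tested in 0.5% DMSO; gain or loss was fitted relative to DMSO.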

[13] = read-out: Cytochrome P450 (CYP24A1), CYP24A1 (gene 1591); test: LTEA_HepaRG_CYP24A1: Life Technologies and Expression Analysis (LTEA) Assay for Cytochrome P450 (CYP24A1) using HepaRG (AID 2283478)
How it was run: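 HepaRG, 48 h chemical exposure, 8-pt half-log CRC from 100 uM, 0.5% DMSO vehicle, duplicates. Endpoint: CYP24A1 mRNA by Fluidigm TaqMan qRT-PCR, normalized ACTB/GAPDH/POLR2A; gain/loss fit vs DMSO.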

[14] = read-out: Cytochrome P450 (CYP1A2), CYP1A2 (gene 1544); test: LTEA_HepaRG_CYP1A2: Life Technologies and Expression Analysis (LTEA) Assay for Cytochrome P450 (CYP1A2) using HepaRG (AID 2283479)
How it was run: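 CYP1A2 transcript induction or loss, quantified by Fluidigm qRT-PCR against three housekeeping genes, was fitted bidirectionally against 0.5% DMSO controls. Human HepaRG cells received eight half-log concentrations from 100 uM over 48 h.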

[15] = read-out: Cytochrome P450 (CYP2B6), CYP2B6 (gene 1555); test: LTEA_HepaRG_CYP2B6: Life Technologies and Expression Analysis (LTEA) Assay for Cytochrome P450 (CYP2B6) using HepaRG (AID 2283481)
How it was run: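 HepaRG cells plated 48 h, switched to serum-free induction medium, then dosed 48 h (8 points, half-log from 100 uM, 0.5% DMSO). RNA isolated; CYP2B6 expression measured by qRT-PCR; gain or loss fitted relative to DMSO.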

[16] = read-out: Cytochrome P450 2C19 (Homo sapiens) (UniProt P33261); test: LTEA_HepaRG_CYP2C19: Life Technologies and Expression Analysis (LTEA) Assay for CYP2C19 using HepaRG (AID 2283482)
How it was run: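 Transcript levels of CYP2C19 were quantified by qRT-PCR after HepaRG cells were treated for 48 hours with test chemicals up to 100 uM (eight half-log concentrations, 0.5% DMSO vehicle). Gain or loss of signal was fitted relative to DMSO.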

BCL2L11 (gene 10018) = test: LTEA_HepaRG_BCL2L11: Life Technologies and Expression Analysis (LTEA) Assay for Bcl-2 (BCL2L11) gene using HepaRG (AID 2283473)
How it was run: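 Read-out is BCL2L11 transcript level by qRT-PCR, normalized to three housekeeping genes and fitted bidirectionally against 0.5% DMSO vehicle. HepaRG cells received chemicals for 48 h in serum-free induction medium, 100 uM down in half-log dilutions.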

[17] = read-out: cysteine-aspartic acid protease (CASP8), CASP8 (gene 841); test: LTEA_HepaRG_CASP8: Life Technologies and Expression Analysis (LTEA) Assay for cysteine-aspartic acid protease (CASP8) using HepaRG (AID 2283480)
How it was run: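 qRT-PCR readout of CASP8 mRNA, normalized to three housekeeping genes, after 48 h chemical exposure of HepaRG cells; 8-point half-log series, top 100 uM, 0.5% DMSO vehicle. Bidirectional curve fitting against DMSO baseline.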

Measured: AC50

Sequence of Cytochrome P450 2C19 (Homo sapiens) (P33261 whole entry, looked up): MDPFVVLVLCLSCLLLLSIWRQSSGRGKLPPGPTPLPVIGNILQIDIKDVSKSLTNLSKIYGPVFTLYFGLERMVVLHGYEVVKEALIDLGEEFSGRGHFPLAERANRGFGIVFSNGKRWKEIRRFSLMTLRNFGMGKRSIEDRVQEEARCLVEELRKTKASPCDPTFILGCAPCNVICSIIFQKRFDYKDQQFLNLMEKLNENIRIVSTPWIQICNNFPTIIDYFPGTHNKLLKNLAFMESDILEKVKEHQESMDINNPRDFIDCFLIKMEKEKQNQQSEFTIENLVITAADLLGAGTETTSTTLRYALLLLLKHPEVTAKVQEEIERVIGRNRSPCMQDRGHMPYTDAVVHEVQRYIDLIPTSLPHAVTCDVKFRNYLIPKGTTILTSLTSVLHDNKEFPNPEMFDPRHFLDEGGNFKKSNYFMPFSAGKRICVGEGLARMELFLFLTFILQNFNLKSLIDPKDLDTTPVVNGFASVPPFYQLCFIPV
Sequence of Broad substrate specificity ATP-binding cassette transporter ABCG2 (Homo sapiens) (Q9UNQ0 whole entry, looked up): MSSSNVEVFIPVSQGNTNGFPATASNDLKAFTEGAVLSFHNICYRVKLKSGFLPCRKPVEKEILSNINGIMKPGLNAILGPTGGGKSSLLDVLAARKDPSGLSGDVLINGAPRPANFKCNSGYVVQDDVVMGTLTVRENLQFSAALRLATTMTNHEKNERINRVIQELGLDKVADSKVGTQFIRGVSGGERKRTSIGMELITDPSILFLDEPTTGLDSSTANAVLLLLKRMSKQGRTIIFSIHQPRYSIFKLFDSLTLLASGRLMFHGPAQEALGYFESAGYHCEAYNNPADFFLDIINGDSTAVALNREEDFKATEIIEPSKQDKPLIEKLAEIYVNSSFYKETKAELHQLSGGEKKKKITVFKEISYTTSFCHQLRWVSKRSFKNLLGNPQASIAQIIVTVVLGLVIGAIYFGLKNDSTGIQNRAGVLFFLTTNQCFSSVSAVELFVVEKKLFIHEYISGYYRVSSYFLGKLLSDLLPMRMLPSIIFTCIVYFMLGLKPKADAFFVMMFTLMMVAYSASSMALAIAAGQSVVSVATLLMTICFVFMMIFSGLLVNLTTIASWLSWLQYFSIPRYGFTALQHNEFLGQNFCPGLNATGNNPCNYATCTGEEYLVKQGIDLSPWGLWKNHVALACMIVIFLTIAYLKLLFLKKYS
Sequence of Apoptosis regulator Bcl-2 (Homo sapiens) (P10415 whole entry, looked up): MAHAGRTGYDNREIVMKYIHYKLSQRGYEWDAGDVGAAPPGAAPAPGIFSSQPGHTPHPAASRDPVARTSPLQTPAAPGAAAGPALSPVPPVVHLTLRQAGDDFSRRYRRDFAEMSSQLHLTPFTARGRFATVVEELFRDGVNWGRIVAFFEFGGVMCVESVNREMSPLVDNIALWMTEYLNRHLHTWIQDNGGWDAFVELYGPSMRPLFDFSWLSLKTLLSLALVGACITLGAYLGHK

OC(c1ccc(Cl)cc1)(c1cncnc1)c1ccccc1Cl (configuration not stated)
active: [1] 89.4 µM | [2] 2.46 µM | [4] 12.6 µM | [5] 92.8 µM | [6] 61.5 µM | [8] 66.4 µM | [10] 80 µM | [11] 75.1 µM | [14] 86.6 µM | [15] 91.3 µM | [16] 89.6 µM
inactive: [3] | [7] | [9] | [12] | Caspase-3 (Homo sapiens) | [13]

CCc1nn(C)c(C(=O)NCc2ccc(C(C)(C)C)cc2)c1Cl
inactive: [7] | [13]
active: [1] 0.877 µM | [2] 14.3 µM | [3] 0.361 µM | [5] 0.369 µM | [6] 0.688 µM | [8] 18 µM | [9] 35.8 µM | [10] 0.965 µM | BCL2L11 (gene 10018) 0.636 µM | [11] 0.822 µM | [12] 50 µM | Caspase-3 (Homo sapiens) 16.1 µM | [14] 0.866 µM | [15] 0.346 µM | [16] 20.7 µM

CCNc1nc(Cl)nc(NC(C)C)n1
active: [14] 50 µM | [15] 2.34 µM | [16] 15.2 µM
not listed: BCL2L11 (gene 10018)
inactive: all other assays above
